Inconclusive results are not listed. The source made the active and inactive calls. Unless noted, calls follow the shape of the dose curve; as a rule, active = well fitted curve in the direction sought with a large enough effect; inconclusive = small, poorly fitted or top-dose-only effect, or another doubt; inactive = no such curve, though single readings can be large; an effect the other way counts as inactive or inconclusive.
Columns and labels:
[1] = qHTS assay for measurement of the activity of small molecule inhibitors on Zika virus induced Caspase-3 activity in human iPSC derived neural progenitor cells (hNPCs) (AID 1224857); also: nearly all actives have a fitted effect of over 65% in size
Summary of the method: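 Human iPSC-derived neural progenitor cells pretreated 1 hr with compounds, then infected with Zika virus (2 FFU/cell) for 6 hours at 37 C. Caspase-3/7 measured by Caspase-Glo luminescence; % inhibition calculated from induction scaled to uninfected (0%) and infected (100%) wells.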

[2] = qHTS assay for measurement of the activity of small molecule inhibitors on Zika virus induced Caspase-3 activity in human astrocytoma cells (AID 1224859)
Summary of the method: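 SNB-19 astrocytoma cells, 250/well, pretreated 1 h with compounds, then Zika virus at 2 FFU/cell for 6 h at 37 C; Caspase-Glo 3/7 luminescence after 30 min; percent inhibition normalised to uninfected and infected controls.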

[3] = qHTS of pediatric cancer cell lines to identify multiple opportunities for drug repurposing: Primary screen for TC32 cells (AID 1347089); also: nearly all actives have a fitted effect of over 60% in size
Summary of the method: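 In the primary qHTS, MIPE compounds were tested at 11 concentrations (0.78 nM to 46 µM) and NPC compounds at 8 (0.59 nM to 46 µM) on TC32 cells for 48 h. CellTiter-Glo luminescence gave viability.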

[4] = qHTS of pediatric cancer cell lines to identify multiple opportunities for drug repurposing: Primary screen for SJ-GBM2 cells (AID 1347091); also: potency is read from the fitted curve at half-maximal effect
Summary of the method: (§1)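 Eight- or eleven-point concentration series, 48 h treatment at 37 degrees C in growth media; readout CellTiter-Glo luminescence. Potency and efficacy were taken from the concentration-response curves.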

[5] = qHTS of pediatric cancer cell lines to identify multiple opportunities for drug repurposing: Primary screen for NB-EBc1 cells (AID 1347095); also: potency is read from the fitted curve at half-maximal effect
Summary of the method: (§2)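 Phenotypic viability qHTS, 48 h compound exposure, CellTiter-Glo luminescence read-out; multi-concentration dosing so that potency and efficacy derive directly from the primary screen's curves.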

[6] = qHTS of pediatric cancer cell lines to identify multiple opportunities for drug repurposing: Primary screen for DAOY cells (AID 1347090); also: nearly all actives have a fitted effect of over 55% in size; also: potency is read from the fitted curve at half-maximal effect
Summary of the method: as §1

[7] = qHTS of pediatric cancer cell lines to identify multiple opportunities for drug repurposing: Primary screen for A673 cells (AID 1347092); also: nearly all actives have a fitted effect of over 45% in size; also: potency is read from the fitted curve at half-maximal effect
Summary of the method: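 48 h compound exposure, A673, 500-1,000 cells/well, 37 degrees C/5% CO2. MIPE: 11-point, 0.78 nM-46 µM; NPC: 8-point, 0.59 nM-46 µM (final). Readout CellTiter-Glo luminescence after 15 min RT.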

[8] = qHTS of pediatric cancer cell lines to identify multiple opportunities for drug repurposing: Primary screen for SK-N-MC cells (AID 1347093); also: potency is read from the fitted curve at half-maximal effect
Summary of the method: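 Metabolically active cells were quantified by ATP-dependent luminescence (CellTiter-Glo, 15 min at room temperature) following 48 h treatment. Cells had been plated at 500-1,000 per well and settled for 5 h beforehand.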

[9] = qHTS of pediatric cancer cell lines to identify multiple opportunities for drug repurposing: Primary screen for BT-37 cells (AID 1347094); also: potency is read from the fitted curve at half-maximal effect
Summary of the method: as §2

[10] = qHTS of pediatric cancer cell lines to identify multiple opportunities for drug repurposing: Primary screen for U-2 OS cells (AID 1347096); also: nearly all actives have a fitted effect of over 50% in size
Summary of the method: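 Cells (500-1,000/well) in growth media were settled 5 h at 37 degrees C, then given compounds for 48 h. Viability was read as CellTiter-Glo luminescence. Primary runs used MIPE at 11 points (0.78 nM-46 µM) and NPC at 8 points (0.59 nM-46 µM); follow-ups used 11 points.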

[11] = qHTS of pediatric cancer cell lines to identify multiple opportunities for drug repurposing: Primary screen for Saos-2 cells (AID 1347097); also: nearly all actives have a fitted effect of over 40% in size; also: potency is read from the fitted curve at half-maximal effect
Summary of the method: as §2

[12] = NS1 protein of Zika virus - qHTS assay to identify small molecule inhibitors in human HEK 293 cells (AID 1347053); also: series mostly up to about 46 µM; nearly all actives have a fitted effect of over 55% in size
Summary of the method: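 In this cell-based screen, HEK 293 cultures received compound for one hour before Zika MR766 at MOI = 0.5. NS1 was quantified 24 hours later by TR-FRET, normalized to virus-free wells and infected wells.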

[13] = P-glycoprotein substrates identified in KB-3-1 adenocarcinoma cell line, qHTS therapeutic library screen (AID 1346986); also: nearly all actives have a fitted effect of over 60% in size
Summary of the method: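 Using luminescence to quantify ATP, parental and P-gp-overexpressing KB cells were compared after 72 h compound titration. KB-8-5-11 was also run with the P-gp inhibitor tariquidar.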

[14] = P-glycoprotein substrates identified in KB-8-5-11 adenocarcinoma cell line, qHTS therapeutic library screen (AID 1346987); also: nearly all actives have a fitted effect of over 65% in size; also: potency is read from the fitted curve at half-maximal effect
Summary of the method: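 Human cervical adenocarcinoma KB-8-5-11 cells, selected in colchicine to over-express P-gp and assayed without it, were exposed for 72 h to titrated compounds. An ATP-based luminescent viability signal gave AC50.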

[15] = Natriuretic polypeptide receptor (hNpr1) antagonism - Pilot counterscreen GloSensor control cell line (AID 1347045; calls by dose curve; also: series mostly up to about 38 µM)
Summary of the method: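 The SNP-driven cGMP luminescence signal (50 uM, 20 min, room temperature) was measured in GloSensor HEK293 control cells. Compounds were tested as a LOPAC titration series and preincubated for 30-50 min.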

[16] = target: Atrial natriuretic peptide receptor 1 (Homo sapiens) (UniProt P16066); experiment: Natriuretic polypeptide receptor (hNpr1) antagonism - Pilot screen (AID 1347049; calls by dose curve;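 also: HEK293 cells with hNpr1 and GloSensor cGMP luciferase stimulated by 0.1 nM hNppA; agonist-evoked cGMP luminescence read 20 min after hNppA addition; series mostly up to about 58 µM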)
Summary of the method: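 Cells expressing receptor plus cGMP biosensor are seeded and incubated overnight at 37C, then loaded with GloSensor reagent (2% final) at room temperature for 2 h. Library compounds go on for 30 min. A pre-read precedes agonist (hNppA, 0.1 nM final) and a 20-min readout.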

[17] = target: Atrial natriuretic peptide receptor 2 (Homo sapiens) (UniProt P20594); experiment: Natriuretic polypeptide receptor (hNpr2) antagonism - Pilot subtype selectivity assay (AID 1347050; calls by dose curve)
Summary of the method: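 Read-out: GloSensor luminescence (CCD imager), baseline vs post-stimulation. HEK293 cells expressing hNpr2; compounds pre-incubated 30-50 min at ambient temperature; hNppC 1 nM final, 20 min.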

[18] = target: Tyrosine-protein phosphatase non-receptor type substrate 1 (Homo sapiens) + Leukocyte surface antigen CD47 (Homo sapiens) (UniProt P78324+Q08722); experiment: CD47-SIRPalpha protein protein interaction - Alpha assay qHTS validation (AID 1347059);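 also: bead proximity luminescence from CD47 binding SIRPalpha after compound preincubation with SIRPalpha; potency is read from the fitted curve at half-maximal effect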
Summary of the method: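 In PBS (pH 7.4) with 0.05% IGEPAL CA-630, compound is preincubated with biotin-Avi-SIRPalpha ectodomain before His-CD47 ectodomain and affinity beads are added. Light-protected room-temperature incubations; AlphaScreen readout.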

Measured: Potency

Atrial natriuretic peptide receptor 1 (Homo sapiens), sequence (P16066 whole entry, looked up): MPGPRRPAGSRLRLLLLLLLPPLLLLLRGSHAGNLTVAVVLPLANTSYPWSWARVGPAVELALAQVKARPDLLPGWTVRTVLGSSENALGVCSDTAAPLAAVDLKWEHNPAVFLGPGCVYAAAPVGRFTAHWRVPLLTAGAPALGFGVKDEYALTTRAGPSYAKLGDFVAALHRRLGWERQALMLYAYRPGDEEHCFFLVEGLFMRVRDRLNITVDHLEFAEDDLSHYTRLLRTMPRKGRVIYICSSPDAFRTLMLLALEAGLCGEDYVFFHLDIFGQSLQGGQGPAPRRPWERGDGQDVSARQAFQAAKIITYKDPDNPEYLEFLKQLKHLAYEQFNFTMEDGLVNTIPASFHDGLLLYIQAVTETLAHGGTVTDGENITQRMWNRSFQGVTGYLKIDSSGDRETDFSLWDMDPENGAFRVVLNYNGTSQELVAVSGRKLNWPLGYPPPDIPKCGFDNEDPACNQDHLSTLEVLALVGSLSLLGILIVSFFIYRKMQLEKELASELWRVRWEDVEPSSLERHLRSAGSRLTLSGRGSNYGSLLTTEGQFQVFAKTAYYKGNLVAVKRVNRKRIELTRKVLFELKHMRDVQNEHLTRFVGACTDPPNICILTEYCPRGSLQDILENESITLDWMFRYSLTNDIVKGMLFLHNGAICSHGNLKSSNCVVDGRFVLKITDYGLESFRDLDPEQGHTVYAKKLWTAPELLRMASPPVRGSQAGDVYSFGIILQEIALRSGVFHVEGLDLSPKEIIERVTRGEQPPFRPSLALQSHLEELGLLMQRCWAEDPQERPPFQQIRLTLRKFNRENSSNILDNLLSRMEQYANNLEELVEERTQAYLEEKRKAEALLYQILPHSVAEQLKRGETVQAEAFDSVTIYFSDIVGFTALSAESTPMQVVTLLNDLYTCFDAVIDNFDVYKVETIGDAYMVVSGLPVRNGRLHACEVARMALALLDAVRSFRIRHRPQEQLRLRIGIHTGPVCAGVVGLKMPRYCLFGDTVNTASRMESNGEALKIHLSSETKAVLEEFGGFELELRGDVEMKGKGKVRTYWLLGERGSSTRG
Atrial natriuretic peptide receptor 2 (Homo sapiens), sequence (P20594 whole entry, looked up): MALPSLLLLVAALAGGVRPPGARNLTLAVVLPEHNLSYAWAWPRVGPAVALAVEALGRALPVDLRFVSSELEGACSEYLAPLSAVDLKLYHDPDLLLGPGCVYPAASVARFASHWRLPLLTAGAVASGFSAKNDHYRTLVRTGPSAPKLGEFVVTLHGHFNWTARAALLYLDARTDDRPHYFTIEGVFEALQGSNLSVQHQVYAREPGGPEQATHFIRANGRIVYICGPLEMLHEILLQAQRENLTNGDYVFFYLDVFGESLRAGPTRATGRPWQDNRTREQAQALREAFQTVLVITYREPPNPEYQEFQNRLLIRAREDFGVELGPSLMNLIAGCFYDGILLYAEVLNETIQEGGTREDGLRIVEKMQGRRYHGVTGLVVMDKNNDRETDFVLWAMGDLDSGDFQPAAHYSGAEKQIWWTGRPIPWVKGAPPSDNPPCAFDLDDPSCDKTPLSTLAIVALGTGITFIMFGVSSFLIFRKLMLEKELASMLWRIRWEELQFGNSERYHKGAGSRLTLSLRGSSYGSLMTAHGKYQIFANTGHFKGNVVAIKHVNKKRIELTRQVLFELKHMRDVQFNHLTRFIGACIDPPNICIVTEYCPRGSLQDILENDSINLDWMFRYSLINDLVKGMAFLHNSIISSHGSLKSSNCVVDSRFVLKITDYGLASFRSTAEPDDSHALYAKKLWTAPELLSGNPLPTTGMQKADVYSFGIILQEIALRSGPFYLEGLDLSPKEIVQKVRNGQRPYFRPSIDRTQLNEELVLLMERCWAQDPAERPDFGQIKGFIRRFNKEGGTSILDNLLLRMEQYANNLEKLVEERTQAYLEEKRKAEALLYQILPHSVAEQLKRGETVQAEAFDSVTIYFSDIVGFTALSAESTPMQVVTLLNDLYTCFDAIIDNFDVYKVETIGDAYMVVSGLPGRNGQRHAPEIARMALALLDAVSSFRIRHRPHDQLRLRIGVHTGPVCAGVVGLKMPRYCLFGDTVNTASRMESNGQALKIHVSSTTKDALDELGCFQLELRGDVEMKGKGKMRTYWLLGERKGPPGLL
Tyrosine-protein phosphatase non-receptor type substrate 1 (Homo sapiens) + Leukocyte surface antigen CD47 (Homo sapiens), sequence (P78324 whole entry, looked up, the tested form may be a part): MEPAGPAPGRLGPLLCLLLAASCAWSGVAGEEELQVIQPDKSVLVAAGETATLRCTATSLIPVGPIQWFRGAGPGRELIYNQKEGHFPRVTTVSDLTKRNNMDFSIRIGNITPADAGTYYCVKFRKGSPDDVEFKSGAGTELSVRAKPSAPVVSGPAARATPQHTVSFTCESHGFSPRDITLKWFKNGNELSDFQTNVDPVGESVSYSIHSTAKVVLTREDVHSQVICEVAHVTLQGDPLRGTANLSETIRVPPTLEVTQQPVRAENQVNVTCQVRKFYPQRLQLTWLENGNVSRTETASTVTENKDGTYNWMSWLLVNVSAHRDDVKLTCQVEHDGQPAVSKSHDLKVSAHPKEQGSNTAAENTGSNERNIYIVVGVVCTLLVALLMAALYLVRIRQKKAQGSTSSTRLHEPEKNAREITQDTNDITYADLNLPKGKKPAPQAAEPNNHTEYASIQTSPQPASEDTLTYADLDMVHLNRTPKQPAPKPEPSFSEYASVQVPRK
Tyrosine-protein phosphatase non-receptor type substrate 1 (Homo sapiens) + Leukocyte surface antigen CD47 (Homo sapiens), sequence (Q08722 whole entry, looked up, the tested form may be a part): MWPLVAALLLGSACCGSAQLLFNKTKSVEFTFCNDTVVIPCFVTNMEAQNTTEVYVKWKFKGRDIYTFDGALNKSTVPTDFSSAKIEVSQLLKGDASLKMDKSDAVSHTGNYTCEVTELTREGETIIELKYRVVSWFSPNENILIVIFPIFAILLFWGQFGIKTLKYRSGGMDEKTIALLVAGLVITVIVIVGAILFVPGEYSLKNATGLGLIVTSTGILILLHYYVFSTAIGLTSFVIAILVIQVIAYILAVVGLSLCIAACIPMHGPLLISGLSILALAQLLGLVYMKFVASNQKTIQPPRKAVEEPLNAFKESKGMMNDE

Nc1ccc2c(c1)CN1C(=O)c3ccccc3C1=N2
active: [5] 0.651 µM
inactive: [1] | [2] | [3] | [4]

N=C(N)c1ccc(OCCCOc2ccc(C(=N)N)cc2)cc1
not listed: [12] | [13] | [14] | [15] | [16] | [17] | [18]
inactive: all other assays above

COC(=O)[C@H]1[C@H]2C[C@@H]3c4[nH]c5cc(OC)ccc5c4CCN3C[C@H]2C[C@@H](OC(=O)/C=C/c2ccc(O)c(OC)c2)[C@@H]1OC
inactive: [1] | [2] | [12] | [6]
active: [8] 5.96 µM | [11] 16.8 µM

CCOC(=O)C(O)c1ccccc1 (stereo unspecified)
not listed: [12] | [13] | [14] | [15] | [16] | [17] | [18]
inactive: all other assays above

CCC(C(=O)OCCN1CCOC(c2ccccc2)C1C)c1ccccc1 (stereo unspecified)
inactive: [1] | [2] | [3] | [6] | [7] | [8] | [9] | [5] | [10] | [11]

CCS(=O)(=O)c1ccc(OC)c(C(=O)OC)c1
inactive: [1] | [2] | [3] | [6] | [4] | [7] | [9] | [10] | [11]

NC(=O)C1(N2CCCCC2)CCN(CCCN2c3ccccc3CCc3ccc(Cl)cc32)CC1
active: [11] 21.1 µM
inactive: [1] | [2]

CCCC(=O)O[C@]1(C(=O)CCl)[C@@H](C)C[C@H]2[C@@H]3CCC4=CC(=O)C=C[C@]4(C)[C@@]3(F)C(=O)C[C@@]21C
inactive: [1] | [2] | [3] | [10]

CO/N=C(/C(=O)N[C@@H]1C(=O)N2C(C(=O)O)=C(Cn3nnc(C)n3)CS[C@H]12)c1csc(N)n1
not listed: [2] | [12] | [15] | [16] | [17] | [18]
inactive: all other assays above

CC(COc1ccccc1)NN (stereo unspecified)
inactive: [1] | [12] | [3] | [6] | [4] | [7] | [8] | [9] | [5] | [10]

N[C@@H](Cn1ccc(=O)c(O)c1)C(=O)O
inactive: [2] | [14] inactive [at 5.11 µM] | [15] | [16] | [17] | [12]
active: [18] 0.0585 µM

CCCCCCCC(=O)[O-].CCCCCCCC(=O)[O-].[Zn+2]
inactive: [1] | [12] | [3] | [6] | [4] | [7] | [9] | [5] | [10] | [11]

O=C(O)/C=C(\CC(=O)O)C(=O)O
not listed: [2] | [9] | [13] | [15] | [16] | [17] | [18]
inactive: all other assays above

C[C@H]1C[C@H]2[C@@H]3CCC4=CC(=O)C=C[C@]4(C)[C@H]3C(=O)C[C@]2(C)[C@@]1(O)C(=O)CO
inactive: [1] | [12] | [3] | [6] | [4] | [7] | [8] | [9] | [5] | [10]

CN(C)CCOC(c1ccccc1)c1ccc(Br)cc1 (stereo unspecified)
inactive: [1] | [12] | [3] | [6] | [4] | [7] | [9] | [5] | [10] | [11]

O=C(Nc1ccc(Cl)cc1)Nc1ccc(Cl)c(C(F)(F)F)c1
active: [14] 20.6 µM | [6] 13.3 µM | [4] 3.35 µM | [7] 21.1 µM | [8] 4.73 µM | [9] 27.6 µM | [5] 5.96 µM | [11] 13.3 µM
inactive: [1]

O=C1CC(c2ccc(Cl)cc2)CC(=O)N1
inactive: [1] | [12] | [6] | [4] | [7] | [8] | [9] | [5] | [10] | [11]

Cc1ccc(-c2ccccc2C#N)cc1
not listed: [2] | [13] | [14] | [15] | [16] | [17] | [18]
inactive: all other assays above

Cc1cc(O)c2c(O)c3c(O)cccc3cc2c1
inactive: [1] | [12] | [3] | [6] | [4] | [7] | [8] | [9] | [5] | [11]

CN(C)CCN(Cc1ccsc1)c1ccccn1
inactive: [1] | [12] | [3] | [6] | [4] | [7] | [8] | [10] | [11]

CCOC(=O)c1ccc(NC(=O)CN2CCCCC2)cc1
not listed: [1] | [14] | [15] | [16] | [17] | [18]
inactive: all other assays above

O=C(COCCOCCOCC(=O)Nc1c(I)cc(I)c(C(=O)O)c1I)Nc1c(I)cc(I)c(C(=O)O)c1I
not listed: [2] | [8] | [13] | [15] | [16] | [17] | [18]
inactive: all other assays above

Reference: PubChem BioAssay (NCATS)
